An excerpt weighted towards active compounds, which were near 1.5% of everything screened.
TcdB inh = TcdB glycohydrolase inhibitors, primary screen, biochemical, single point, plate reader | Toxin B (Clostridioides difficile), P18177 | TcdB glycohydrolase enzymatic assay | inhibition, % at 9.99 µM | 350,000 compounds, 0.24% hits; in the data active means inhibition above about 10%
PrPC surface inh = inhibitors of human cell surface prion protein PrPC, primary screen, cell-based, TR-FRET. TR-FRET read-out. inhibition, % at 13.8 µM. 370,000 compounds, 0.43% hits. AID 720596, 2013; in the data active means inhibition above about 24%; further: 0% = median of the test wells and 100% = reference compound wells
SSB-PriA inh = inhibitors of Klebsiella pneumoniae PriA binding to SSB C-terminal tail, primary screen, biochemical, AlphaScreen. 430,000 compounds, 0.6% hits. AlphaScreen SSBct-PriA binding, biotinylated peptide. inhibition, % at 33 µM. AID 1272365, 2023. PriA–SSB C-terminal tail interaction (Klebsiella pneumoniae); in the data active means inhibition mostly above about 37%, no sharp cut-off; inactive means mostly below about 20%;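 further: plate controls were negative control peptide for no effect and reference peptide for full effect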
DUSP3 inh = VHR1 phosphatase inhibitors, primary screen, biochemical, absorbance, uHTS; Dual specificity protein phosphatase 3 (Homo sapiens), P51452; inhibition, % at 13.3 µM; 290,000 compounds, 0.52% hits; recombinant VHR phosphatase, pNPP absorbance; AID 1654, 2009; in the data active means inhibition above about 50%
Target sequence (P51452 whole entry, looked up): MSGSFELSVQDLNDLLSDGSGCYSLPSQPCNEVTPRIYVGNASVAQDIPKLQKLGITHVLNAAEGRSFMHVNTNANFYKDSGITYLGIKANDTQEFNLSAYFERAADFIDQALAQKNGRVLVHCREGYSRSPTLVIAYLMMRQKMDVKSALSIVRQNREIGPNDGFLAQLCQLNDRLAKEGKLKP
CCHF vOTU inh-1 = CCHFV vOTU protease inhibitors, primary screen, biochemical, Pep-AMC substrate, fluorescence; Crimean-Congo hemorrhagic fever virus L polyprotein viral ovarian tumor (vOTU) protease …; inhibition, % at 11.5 µM; 370,000 compounds, 0.55% hits; further: 0% = vehicle wells with enzyme and 100% = no enzyme wells
Vc quorum ag = inducers of Vibrio cholerae quorum light production without autoinducers, primary screen, BH1578 luxS cqsA deficient, single point. activation, % at 18.7 µM. AID 588436, 2011. 350,000 compounds, 0.16% hits. V. cholerae BH1578 lux reporter, luminescence, 6 h; in the data active means activation mostly above about 9.7%, no sharp cut-off
CCHF vOTU inh-2 = CCHFV vOTU protease inhibitors, confirmation, biochemical, Pep-AMC substrate, fluorescence. shares compounds with CCHF vOTU inh-1. Recombinant CCHFV vOTU. inhibition, % at 11.5 µM. 1,900 compounds, 17% hits. AID 686976, 2013
Numbers without * were called inactive; i = inactive; nt = not tested or not shown. Unless noted, no stated cut-off is given here; in the data, active means inhibition above about 30%; inactive means the rest.

SMILES	TcdB inh	PrPC surface inh	SSB-PriA inh	DUSP3 inh	CCHF vOTU inh-1	Vc quorum ag	CCHF vOTU inh-2
Cc1nn(CC#N)c(=O)c2c1cnn2-c1ccccc1	nt	nt	-7.0	nt	nt	nt	nt
CCOC(=O)c1cnc2cc(-c3ccc(C)cc3)nn2c1-c1ccccc1	nt	-3.1	-28.5	-0.7	-6.4	0.7	nt
CN(C)C1=NC[C@H](Cc2ccccc2)N1CCCCc1ccccc1	-0.8	15.7	-6.1	nt	6.6	1.2	nt
O=C(COc1ccc(Cl)cc1Cl)NCCOc1ccc(F)cc1	nt	nt	-28.0	nt	nt	nt	nt
COc1cccc(-n2nc3c(=S)[nH]nc(C)c3c2C)c1	nt	17.0	-8.1	24.5	2.6	-1.1	nt
Nn1cnnc1N/N=C\c1ccc(-c2ccccc2[N+](=O)[O-])o1	-1.9	-8.9	nt	17.0	97.3*	-0.4	3.1
CCOC(=O)C1=C(CNC(C)(C)CC(C)(C)C)NC(=O)NC1c1cccc([N+](=O)[O-])c1 (centres undefined)	1.1	3.4	1.8	15.1	31.5*	-0.1	13.3
CCN(CC)CCn1c(O)c(N=O)c2ccccc21	-0.2	-8.0	-5.5	29.4	1.8	i	nt
CCOC(=O)CC1(C)Oc2ccccc2N1S(=O)(=O)c1ccc(C)cc1 (centres undefined)	-7.1	12.9	nt	nt	29.9*	nt	-23.2
COc1cc(/C=C2\SC(=S)N(CC(=O)O)C2=O)ccc1OS(=O)(=O)c1ccc(C)cc1	3.8	-12.8	1.2	nt	53.7*	-0.7	8.2
Cc1nc2ccccc2n1CC(O)Cn1c2ccccc2c2ccccc21 (centres undefined)	-0.9	0.2	-1.0	24.3	0.9	12.7	nt
COCCNC(=O)c1cccc(S(=O)(=O)N2CC3(C)CC2CC(C)(C)C3)c1 (centres undefined)	0.9	1.0	-31.2	nt	33.0*	1.4	-13.3
C/C(=N\Nc1ccc(C(F)(F)F)cc1[N+](=O)[O-])C(C)C	-0.7	-5.2	nt	13.7	-1.1	-0.2	nt
CCCCN(C=O)c1c(CC)nc2c(OCC(=O)C(C)(C)C)cccn12	-0.4	-2.7	nt	nt	32.1*	-0.8	-18.6
CC(C)C[C@H]1CN([C@@H](Cc2ccc(O)cc2)CN2CCCC2CN2C(=S)NC[C@@H]2Cc2ccccc2)C(=S)N1CC1CCCCC1 (some centres undefined)	0.2	14.6	nt	nt	29.8*	nt	-9.2
Cn1c(SCC(=O)c2ccccc2)nnc1C1COc2ccccc2O1 (centres undefined)	0.8	5.2	-12.8	10.1	10.1	-0.2	nt
COc1cccc(-n2nnc(-c3nc(-c4cc(C)ccc4C)cs3)c2C)c1	nt	nt	-28.0	nt	nt	nt	nt
CCCCN(C(=O)c1cccc(S(=O)(=O)N2CCOCC2)c1)c1c(N)n(CCC)c(=O)[nH]c1=O	0.7	-0.6	-5.8	17.4	3.0	-3.6	nt
CCOC(=O)C(Sc1nc(N)c(NC(=O)c2ccc(OC)c(OC)c2)c(=O)[nH]1)C(=O)OCC	nt	nt	-5.0	nt	nt	nt	nt
O=C(N/N=C/c1c(O)n(CCc2ccccc2)c(=O)[nH]c1=O)c1ccccc1O	0.4	3.1	nt	16.5	32.2*	0.8	-7.5
Cc1sc2ncnc(N3CCN(c4ncnc5sc(C)c(C)c45)CC3)c2c1C	nt	nt	-5.0	nt	nt	nt	nt
O=C1C[C@@H](O)[C@H](O)c2cccc(O)c21	nt	-3.8	nt	nt	45.4*	nt	-1.9
O=C(Nc1ccncc1NC(=O)c1ccc(C(=O)c2ccccc2)cc1)c1ccc(C(=O)c2ccccc2)cc1	nt	nt	-8.0	nt	nt	nt	nt
O=c1cc(C(F)(F)F)nc(SCc2cccc3ccccc23)[nH]1	0.6	-1.6	-4.4	3.9	31.4*	-0.3	8.7
COc1ccc(C(O)c2nccc3cc(OC)c(OC)cc23)cc1OC (centres undefined)	1.8	9.9	5.2	4.0	89.5*	-0.5	-10.0
CC(O)(c1cccc(F)c1)c1nc(/C=C/c2ccccc2)cs1 (centres undefined)	-1.0	5.3	nt	nt	16.7	-0.4	nt
Cc1ccc2[nH]c3c(c2c1)CCC3=O	nt	11.3	-17.2	13.1	-48.3	-10.3	nt

From PubChem BioAssay
